Shown are actives, neighbours in structure and some others; about 1.9% of the full set was active somewhere.
PABP FP inh: PABP poly(A) RNA binding inhibitors, primary screen, biochemical, fluorescence polarization, uHTS; Polyadenylate-binding protein 1 (Homo sapiens), P11940; inhibition, % at 35 µM; 1% of 290,000 active; AID 2014, 2009;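 note: calls also rest on retests at 20 µM and on dose response follow-up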
eIF4H inh: human eIF4H binding inhibitors, primary screen, translation initiation inhibitor project, biochemical, uHTS, fluorescence polarization. AID 2012, 2009. inhibition, % at 35 µM. 0.94% of 290,000 active. eIF4H fluorescence polarization binding assay. Eukaryotic translation initiation factor 4H (Homo sapiens), Q15056;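 note: calls also rest on retests at 20 µM and on dose response follow-up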
PABP1 MLLE inh: inhibitors of PABP1 MLLE–PAM2 peptide binding, primary screen, biochemical, fluorescence polarization, FITC-PAM2, GST-MLLE; Polyadenylate-binding protein 1 (Homo sapiens), P11940; inhibition, % at 20 µM; 0.36% of 360,000 active; AID 588489, 2011; in the data active = inhibition above about 35%, passing the limit was not always enough;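 note: plate controls were DMSO wells with GST-MLLE for no effect and wells lacking GST-MLLE protein for full effect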
PERK inh: block of dimerizer-induced PERK translation repression, primary screen, PERK inhibitor project, CHO PERK-DD cells, SEAP luminescence, HTS; Eukaryotic translation initiation factor 2-alpha kinase 3 (Homo sapiens), Q9NZJ5; CHO PERK-DD fusion, SEAP luminescence translation reporter; inhibition, % at 5.6 µM; 0.17% of 220,000 active; AID 1416, 2008;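 active = inhibition above the mean inhibition of all tested compounds plus 3 SD, set separately per screening campaign, cut at about 2.9% in these data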;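 note: PERK kinase domain activated by AP20187 dimerizer at 100 nM; 0% = DMSO with dimerizer and 100% = rapamycin at 8.4 µM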
GRK2 inh: compounds blocking aptamer binding on GRK2 – biochemical, human GRK2, bead flow cytometry, HTS, primary screen | AID 488847, 2010 | 0.59% of 330,000 active | Beta-adrenergic receptor kinase 1 (Homo sapiens), P25098 | inhibition of aptamer binding, % at 10 µM | FAM-aptamer displacement from GRK2;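 active = inhibition of aptamer binding above 40%, roughly 3 SD of noise, on plates passing a quality check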;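 note: median bead fluorescence of bound FAM aptamer so fluorescent compounds give negative values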
GRK2 CP1: GRK2 aptamer-displacing inhibitors, retest, confirmation, biochemical, cherry pick 1, bead flow cytometry; shares compounds with GRK2 inh; bead-bound GRK2, FAM-aptamer displacement; aptamer displacement, % at 10 µM; 4% of 2,000 active; AID 504451, 2011;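 active = aptamer displacement above 40%, near three times the noise of non-fluorescent compounds, on plates passing quality checks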;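 note: negative values mostly reflect intrinsic compound fluorescence rather than true enhancement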
Aptamer quench SP: aptamer fluorescence quenching in GRK2 counter-screen. shares compounds with GRK2 inh. Carboxyfluorescein RNA aptamer on beads, flow cytometry quenching; active compounds read low. fluorescence response (% of DMSO), % at 10 µM. 2,000 tested, under 10 active;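 active = compounds that quench the bead-bound fluorescent RNA probe, cutting fluorescence to under half of the solvent control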;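 note: counterscreen run without GRK2 so only probe quenching by compound is measured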
GRK2 confirm 2: GRK2 aptamer-displacing inhibitors, hit retest, confirmation, biochemical, cherry pick 2, bead flow cytometry; inhibition of aptamer binding, % at 10 µM; 360 tested, under 10 active; shares compounds with GRK2 inh; bead-bound GRK2, FAM-aptamer displacement; AID 504782, 2011;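 active = inhibition of aptamer binding above 40%, about triple the noise seen with nonglowing compounds, on plates passing quality control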;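 note: negative values mostly come from compounds that fluoresce themselves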
FAM quench SP: quenches fluorescent RNA aptamer, GRK2 hit artifact. fluorescence response vs DMSO, % at 10 µM. carboxyfluorescein RNA aptamer beads, flow cytometry quenching; active compounds read low. AID 588494. 360 tested, under 10 active. shares compounds with GRK2 inh;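 active = response vs DMSO under 50%, meaning signal dropped by over half, treated as fluorescence quencher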;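 note: labelled aptamer on streptavidin beads without GRK2 as a quench counter-screen; 100% = bead fluorescence of DMSO wells and lower means quenching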
The depositor's hits bear a star; ? = inconclusive; . = no result given. Unless noted, the rule behind the calls is not given here.

SMILES	PABP FP inh	eIF4H inh	PABP1 MLLE inh	PERK inh	GRK2 inh	GRK2 CP1	Aptamer quench SP	others
CNc1ccc(Br)cc(C(=O)/C=C/c2cccc(OC)c2OC)c1=O	-5.9	22.6	-42.9	0.2	3.0	.	.
c1ccc2c(c1)CSc1ccccc1N2	.	.	-1.5	.	97.0*	-3.8	97.3
CCCNC(=O)c1ccc(N2CCC3(CC2)CC(c2cccc(Br)c2)=NO3)c([N+](=O)[O-])c1	-8.8	-6.9	1.9	.	1.0	.	.
CN(C)C(=O)c1cccc(COc2ccc(N3C(N)=NC(N)=NC3(C)C)cc2Cl)c1	.	.	-4.8	.	.	.	.
O=C(CCCCCN1C(=O)[C@@H]2Cc3ccccc3CN2C1=O)Nc1ccccc1F	11.1	6.6	-1.1	.	3.0	-0.9	96.3
Cc1ccc(C(=O)Nc2cccc(C(F)(F)F)c2)cc1NC(=O)c1csc(-c2ccncc2)n1	6.1	-5.1	1.0	.	0.0	2.5	95.9
C=CCOc1ccc(C(=O)CC)cc1OC	4.3	-12.1	-1.5	1.8	93.0*	3.9	100.3
COc1ccc(OCCOCCN2CCOCC2)cc1	18.4	4.8	-1.7	-0.1	56.0*	0.7	98.7
Cc1ccc(S(=O)(=O)N2CCN(C(=O)COC(=O)CCOc3ccccc3)CC2)c(C)c1	.	.	-90.7	.	63.0*	-2.7	99.9
CCN(C(=O)CN1C(=O)c2ccc([N+](=O)[O-])cc2C1=O)C1CCCCC1	2.8	5.3	-47.2	.	69.0*	.	.	GRK2 confirm 2=3.9;FAM quench SP=35.0*
N#Cc1c(/N=C/c2ccco2)sc2c1CCC2	31.2	11.8	9.4	0.3	0.0	.	.
CC(C)CN=Cc1c(O)c([N+](=O)[O-])cc2oc3c(c12)CCCC3	1.4	?	-42.2	0.7	27.0	.	.
CCc1c(C)nc(SCC(=O)Nc2ccc3c(c2)OCCO3)[nH]c1=O	3.9	-4.1	8.3	0.8	10.0	.	.
CSc1nc(N)nc2c1ncn2CC(=O)NCCCc1ccccc1	.	.	-2.3	.	7.0	.	.
O=[N+]([O-])c1ccccc1/C=N/Nc1nc(N2CCCC2)nc(N2CCCC2)n1	3.8	3.4	3.5	0.0	59.0*	-0.5	91.1
c1ccc(Nc2nc3ccccc3n3nnnc23)cc1	?	?	21.7	1.5	1.0	.	.
O=C(NN1C(=O)/C(=C/C=C/c2ccco2)SC1=S)c1ccccc1O	88.9*	94.3*	-78.3	0.9	39.0	3.2	97.8
O=c1c(O)cccc2cc(O)c(O)c(O)c12	93.6*	102.4*	37.6*	0.4	100.0*	30.3	91.0
O=C(Nc1cccc(Cl)c1)c1cc(N=Nc2ccc([N+](=O)[O-])cc2Cl)ccc1O	5.7*	80.6	-4.8	-0.5	46.0*	3.9	97.1
Cc1cc2cc(CNC(=O)Nc3ccc(Cl)c(Cl)c3)ccc2n1C	.	.	81.6	1.8	0.0	-2.7	94.5
CCCc1cc(=O)oc2c(CN3CCN(C)CC3)c(O)ccc12	1.3	-5.5	13.7	.	51.0*	-0.4	98.0
COc1ccc(/C=C(\C#N)C(=O)Nc2cccc3ncccc23)cc1OC	9.0	4.4	-22.6	-0.1	0.0	.	.
Cc1cc(C(=O)CCC(=O)NCc2ccccc2F)c(C)s1	.	.	2.4	.	1.0	.	.
CC1(C)CC(=O)C=C(Nc2ccccc2N)C1	4.1	-9.3	4.4	.	0.0	.	.
Cc1ccc2nc(SCC(=O)Nc3ccc4c(c3)OCCO4)[nH]c2c1	5.5	-3.0	-6.4	-0.8	1.0	.	.	GRK2 confirm 2=18.6;FAM quench SP=101.0
SMILES	PABP FP inh	eIF4H inh	PABP1 MLLE inh	PERK inh	GRK2 inh	GRK2 CP1	Aptamer quench SP	others
Cc1cc(OCc2nc(-c3ccncc3)no2)cc(C)c1Cl	-10.5	-11.9	5.6	-0.4	47.0*	-1.1	99.8
COC(=O)C(C)Oc1cc(C)ccc1COc1ccc(-n2nc(C)n(C(F)F)c2=O)cc1 (stereo not drawn)	.	.	-6.6	.	1.0	.	.
O=C(NC1CC1)c1cccc2c1C(=O)c1ccc(N3CCC(Cc4ccccc4)CC3)cc1S2(=O)=O	.	.	-86.0	.	73.0*	.	.	GRK2 confirm 2=-20.2;FAM quench SP=101.0
COC(=O)c1sc(NC(=O)COc2cccc(C)c2)nc1C	3.9	-5.0	14.1	1.7	72.0*	.	.	GRK2 confirm 2=-12.3;FAM quench SP=105.0
COc1ccc(C)cc1NC(=O)Cc1c(C(=O)O)n(C)c2ccccc12	12.6	-8.0	0.5	.	0.0	.	.
Cc1ccc2cc(CN(Cc3nnnn3Cc3ccco3)CC3CCCO3)c(=O)[nH]c2c1C (stereo not drawn)	32.3	55.3	19.1	0.8	64.0*	-13.4	104.1
Cn1nccc1C(=O)Nc1cccc(S(=O)(=O)N2CCOCC2)c1	1.5	5.5	2.6	.	5.0	.	.
COCCCn1c(SCC(=O)NCc2ccco2)nc2sc3c(c2c1=O)CCC3	-1.6	5.5	-6.6	-1.2	3.0	.	.	GRK2 confirm 2=12.9;FAM quench SP=100.0
O=C(CN1C(=O)NC2(CCCC2)C1=O)Nc1cc(S(=O)(=O)N2CCOCC2)ccc1OCC(F)(F)F	0.7	-8.2	-12.6	.	0.0	.	.
O=c1c2c3c(sc2nc(NCCO)n1CCc1ccccc1)CCCCC3	-5.5	-1.7	24.6	-0.1	90.0*	-4.2	93.7
CCC(=O)Nc1cc2c3c(c1)CCC(=O)N3CCC2	-7.3	-1.3	-1.5	.	0.0	.	.
CC(C)(C)OC(=O)N1CCC(c2cc(=O)n3[nH]c(-c4ccc(Cl)cc4)cc3n2)CC1	5.6	4.8	3.9	0.3	88.0*	-25.9	94.1
COc1cc(C(=O)N/N=C/c2ccc3c(c2)c2ccccc2n3C)ccc1O	-1.0	8.6	5.5	.	1.0	.	.
Cc1cc(NS(=O)(=O)c2c(C(=O)N3CCOCC3)c(C)n(C)c2C)ccc1Br	10.1	-8.8	6.4	.	45.0*	-3.9	103.4
C=CCN1CCN(C(CCC)c2nnnn2Cc2ccco2)CC1 (stereo not drawn)	1.1	-17.4	-2.3	0.4	0.0	.	.

Screening data as filed in PubChem.
